# The supplement of paper PMC12282887
# ± gives the standard deviation of the averaged measurements.
# Tests used:
# Test in all cases: promoter activity interaction Z-score (Lux/OD deviation from empty-vector control); higher = stronger promoter induction by the compound
# [1] = system: E. coli BW25113 acrABp lux reporter
# How it was run: (§1)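 E. coli BW25113 luxCDABE reporter strains grew at 37°C in 40 µl LB Lennox in 384-well plates, with OD600 and luminescence read every 30 min for 12 h. After integration over 0–8 h for wild type or 1–9 h for deletion strains, wells under 10% of the median growth value were removed. Each score is the Z-transformed residual of growth-normalised luminescence fitted against a control.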
# [2] = system: E. coli BW25113 marRABp lux reporter
# How it was run: as §1
# [3] = system: E. coli BW25113 micFp lux reporter
# How it was run: as §1
# [4] = system: E. coli BW25113 ompFp lux reporter
# How it was run: as §1
# [5] = system: E. coli BW25113 robp lux reporter
# How it was run: as §1
# [6] = system: E. coli BW25113 soxSp lux reporter
# How it was run: as §1
# [7] = system: E. coli BW25113 tolCp lux reporter
# How it was run: as §1
# [8] = 0.25 µg/ml, genetic background: wild type
# [9] = 0.25 µg/ml, genetic background: ΔmarA
# [10] = 0.25 µg/ml, genetic background: Δrob
# [11] = 0.25 µg/ml, genetic background: ΔsoxS
# [12] = 0.5 µg/ml, genetic background: wild type
# [13] = 0.5 µg/ml, genetic background: ΔmarA
# [14] = 0.5 µg/ml, genetic background: Δrob
# [15] = 0.5 µg/ml, genetic background: ΔsoxS
# [16] = 1 µg/ml, genetic background: wild type
# [17] = 1 µg/ml, genetic background: ΔmarA
# [18] = 1 µg/ml, genetic background: Δrob
# [19] = 1 µg/ml, genetic background: ΔsoxS
# [20] = 2 µg/ml, genetic background: wild type
# [21] = 2 µg/ml, genetic background: ΔmarA
# [22] = 2 µg/ml, genetic background: Δrob
# [23] = 2 µg/ml, genetic background: ΔsoxS
smiles,measurement,setting,value
CC1(C)S[C@@H]2[C@H](NC(=O)[C@H](N)c3ccc(O)cc3)C(=O)N2[C@H]1C(=O)O [Amoxicillin],promoter activity interaction Z-score,[1]; [8],-0.14 ± 0.051
same,promoter activity interaction Z-score,[1]; [9],-0.253 ± 0.59
same,promoter activity interaction Z-score,[1]; [10],-0.295 ± 0.22
same,promoter activity interaction Z-score,[1]; [11],-0.0223 ± 0.27
same,promoter activity interaction Z-score,[1]; [12],0.0232 ± 0.18
same,promoter activity interaction Z-score,[1]; [13],0.274 ± 0.094
same,promoter activity interaction Z-score,[1]; [14],-0.216 ± 0.0076
same,promoter activity interaction Z-score,[1]; [15],-0.454 ± 0.18
same,promoter activity interaction Z-score,[1]; [16],0.074 ± 0.092
same,promoter activity interaction Z-score,[1]; [17],-0.334 ± 1.8
same,promoter activity interaction Z-score,[1]; [18],-0.382 ± 0.033
same,promoter activity interaction Z-score,[1]; [19],-0.0766 ± 0.0011
same,promoter activity interaction Z-score,[1]; [20],2.15
same,promoter activity interaction Z-score,[1]; [21],0.388
same,promoter activity interaction Z-score,[1]; [22],0.134
same,promoter activity interaction Z-score,[2]; [8],-0.00562 ± 0.025
same,promoter activity interaction Z-score,[2]; [9],-0.347 ± 0.22
same,promoter activity interaction Z-score,[2]; [10],-0.215 ± 0.082
same,promoter activity interaction Z-score,[2]; [11],-0.207 ± 0.2
same,promoter activity interaction Z-score,[2]; [12],-0.157 ± 0.027
same,promoter activity interaction Z-score,[2]; [13],-0.297 ± 0.22
same,promoter activity interaction Z-score,[2]; [14],-0.322 ± 0.047
same,promoter activity interaction Z-score,[2]; [15],-0.372 ± 0.14
same,promoter activity interaction Z-score,[2]; [16],-0.138 ± 0.097
same,promoter activity interaction Z-score,[2]; [17],-0.483 ± 0.18
same,promoter activity interaction Z-score,[2]; [18],-0.211 ± 0.031
same,promoter activity interaction Z-score,[2]; [19],-0.251 ± 0.091
same,promoter activity interaction Z-score,[2]; [20],2.97
same,promoter activity interaction Z-score,[2]; [21],2.07
same,promoter activity interaction Z-score,[2]; [22],3.21
same,promoter activity interaction Z-score,[2]; [23],1.67
same,promoter activity interaction Z-score,[3]; [8],0.256 ± 0.44
same,promoter activity interaction Z-score,[3]; [9],-0.0861 ± 0.065
same,promoter activity interaction Z-score,[3]; [10],0.0252 ± 0.083
same,promoter activity interaction Z-score,[3]; [11],-0.211 ± 0.11
same,promoter activity interaction Z-score,[3]; [12],0.278 ± 0.29
same,promoter activity interaction Z-score,[3]; [13],-0.0538 ± 0.13
same,promoter activity interaction Z-score,[3]; [14],0.0683 ± 0.17
same,promoter activity interaction Z-score,[3]; [15],-0.261 ± 0.46
same,promoter activity interaction Z-score,[3]; [16],0.0789 ± 0.095
same,promoter activity interaction Z-score,[3]; [17],-0.0503 ± 0.00046
same,promoter activity interaction Z-score,[3]; [18],0.0923 ± 0.071
same,promoter activity interaction Z-score,[3]; [19],-0.05 ± 0.078
same,promoter activity interaction Z-score,[3]; [20],1.75 ± 2.8
same,promoter activity interaction Z-score,[3]; [21],-0.285 ± 0.003
same,promoter activity interaction Z-score,[3]; [22],-0.0252 ± 0.1
same,promoter activity interaction Z-score,[3]; [23],-0.185 ± 0.25
same,promoter activity interaction Z-score,[4]; [8],0.146 ± 0.14
same,promoter activity interaction Z-score,[4]; [9],-0.696 ± 0.38
same,promoter activity interaction Z-score,[4]; [10],-0.183 ± 0.067
same,promoter activity interaction Z-score,[4]; [11],-0.811 ± 0.064
same,promoter activity interaction Z-score,[4]; [12],0.133 ± 0.13
same,promoter activity interaction Z-score,[4]; [13],-0.265 ± 0.34
same,promoter activity interaction Z-score,[4]; [14],-0.637 ± 0.024
same,promoter activity interaction Z-score,[4]; [15],-0.837 ± 0.48
same,promoter activity interaction Z-score,[4]; [16],-0.523 ± 0.21
same,promoter activity interaction Z-score,[4]; [17],-0.753 ± 0.13
same,promoter activity interaction Z-score,[4]; [18],-0.725 ± 0.24
same,promoter activity interaction Z-score,[4]; [19],-0.869 ± 0.041
same,promoter activity interaction Z-score,[4]; [21],-1.92
same,promoter activity interaction Z-score,[5]; [8],0.459 ± 0.29
same,promoter activity interaction Z-score,[5]; [9],-0.028 ± 0.04
same,promoter activity interaction Z-score,[5]; [10],-0.226 ± 0.034
same,promoter activity interaction Z-score,[5]; [11],-0.349 ± 0.75
same,promoter activity interaction Z-score,[5]; [12],0.699 ± 0.03
same,promoter activity interaction Z-score,[5]; [13],-0.354 ± 0.23
same,promoter activity interaction Z-score,[5]; [14],0.168 ± 0.52
same,promoter activity interaction Z-score,[5]; [15],-0.698 ± 0.12
same,promoter activity interaction Z-score,[5]; [16],-0.0437 ± 0.14
same,promoter activity interaction Z-score,[5]; [17],-0.0839 ± 0.86
same,promoter activity interaction Z-score,[5]; [18],0.396 ± 1.2
same,promoter activity interaction Z-score,[5]; [19],-1.05 ± 0.49
same,promoter activity interaction Z-score,[5]; [20],-1.64
same,promoter activity interaction Z-score,[5]; [21],0.17
same,promoter activity interaction Z-score,[6]; [8],0.174 ± 0.46
same,promoter activity interaction Z-score,[6]; [9],-0.165 ± 0.13
same,promoter activity interaction Z-score,[6]; [10],0.236 ± 0.24
same,promoter activity interaction Z-score,[6]; [11],-0.199 ± 0.15
same,promoter activity interaction Z-score,[6]; [12],0.319 ± 0.15
same,promoter activity interaction Z-score,[6]; [13],-0.00956 ± 0.1
same,promoter activity interaction Z-score,[6]; [14],0.0715 ± 0.076
same,promoter activity interaction Z-score,[6]; [15],-0.424 ± 0.15
same,promoter activity interaction Z-score,[6]; [16],0.0777 ± 0.017
same,promoter activity interaction Z-score,[6]; [17],-0.259 ± 0.12
same,promoter activity interaction Z-score,[6]; [18],0.156 ± 0.14
same,promoter activity interaction Z-score,[6]; [19],-0.361 ± 0.23
same,promoter activity interaction Z-score,[6]; [20],0.325 ± 0.57
same,promoter activity interaction Z-score,[6]; [21],-0.389 ± 0.55
same,promoter activity interaction Z-score,[6]; [22],0.0112 ± 0.1
same,promoter activity interaction Z-score,[6]; [23],0.999 ± 0.21
same,promoter activity interaction Z-score,[7]; [8],0.312 ± 0.33
same,promoter activity interaction Z-score,[7]; [9],-0.1 ± 0.033
same,promoter activity interaction Z-score,[7]; [10],0.375 ± 1
same,promoter activity interaction Z-score,[7]; [11],-0.105 ± 0.3
same,promoter activity interaction Z-score,[7]; [12],0.531 ± 0.051
same,promoter activity interaction Z-score,[7]; [13],0.00734 ± 0.28
same,promoter activity interaction Z-score,[7]; [14],0.919 ± 0.041
same,promoter activity interaction Z-score,[7]; [15],-0.655 ± 0.93
same,promoter activity interaction Z-score,[7]; [16],0.148 ± 0.45
same,promoter activity interaction Z-score,[7]; [17],-0.404 ± 0.22
same,promoter activity interaction Z-score,[7]; [18],0.949 ± 0.14
same,promoter activity interaction Z-score,[7]; [19],-0.0133 ± 0.46
same,promoter activity interaction Z-score,[7]; [20],0.917 ± 0.13
same,promoter activity interaction Z-score,[7]; [21],-0.67 ± 0.039
same,promoter activity interaction Z-score,[7]; [22],0.283 ± 0.8
same,promoter activity interaction Z-score,[7]; [23],-0.752 ± 0.58
